Measurements as given in PubChem BioAssay (NCI).
Where “and” joins values, the source holds several entries; their conditions need not be identical. Equal entries are not always repeated. This is part of a sample that, as a whole, favours compounds with a hit. Of some 83,000 tested, about 20% had one in any assay.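 Assay: single dose, 48 h. Readout: percent growth (0 = no net growth; negative = cell death). Active: <10.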 Calls of active or inactive are those of the source.

How the values were obtained:
Assay in all cases: NCI-60 one-dose screen, 48 h (100 = growth as untreated, 0 = no growth, -100 = all killed)
Details in all cases: 10 µM unless noted
SR leukemia = test system: SR leukemia
RPMI-8226 leukemia = test system: RPMI-8226 leukemia
OVCAR-8 ovarian = test system: OVCAR-8 ovarian
OVCAR-5 ovarian = test system: OVCAR-5 ovarian
OVCAR-4 ovarian = test system: OVCAR-4 ovarian
SK-OV-3 ovarian = test system: SK-OV-3 ovarian
IGROV1 ovarian = test system: IGROV1 ovarian
OVCAR-3 ovarian = test system: OVCAR-3 ovarian
HS 578T breast = test system: HS 578T breast
NCI/ADR-RES ovarian = test system: NCI/ADR-RES ovarian
T-47D breast = test system: T-47D breast
BT-549 breast = test system: BT-549 breast
MDA-MB-435 melanoma = test system: MDA-MB-435 melanoma
SW-620 colon = test system: SW-620 colon
MCF7 breast = test system: MCF7 breast
HCT-116 colon = test system: HCT-116 colon
HCC-2998 colon = test system: HCC-2998 colon
KM12 colon = test system: KM12 colon

Compound	growth (SR leukemia)	growth (RPMI-8226 leukemia)	growth (OVCAR-8 ovarian)	growth (OVCAR-5 ovarian)	growth (OVCAR-4 ovarian)	growth (SK-OV-3 ovarian)	growth (IGROV1 ovarian)	growth (OVCAR-3 ovarian)	growth (HS 578T breast)	growth (NCI/ADR-RES ovarian)	growth (T-47D breast)	growth (BT-549 breast)	growth (MDA-MB-435 melanoma)	growth (SW-620 colon)	growth (MCF7 breast)	growth (HCT-116 colon)	growth (HCC-2998 colon)	growth (KM12 colon)
CCCCOC(=O)/C=C\C(=O)NC(N)=O	-22.3% (active)	39.5% (inactive)	71.1% (inactive)	93.1% (inactive)	93.4% (inactive)	111% (inactive)	74.1% (inactive)	87.7% (inactive)	99.1% (inactive)	90.8% (inactive)	60.4% (inactive)	63.5% (inactive)	99.4% (inactive)	57.1% (inactive)	81.1% (inactive)	80.1% (inactive)	108% (inactive)	106% (inactive)
CC(=O)Nc1ccc(S(N)(=O)=O)cc1	117% (inactive) and 105% (inactive)	95.6% (inactive) and 111% (inactive)	99.5% (inactive) and 97.6% (inactive)	106% (inactive) and 102% (inactive)	99.4% (inactive) and 105% (inactive)	95.4% (inactive) and 99.8% (inactive)	99.5% (inactive) and 97.1% (inactive)	110% (inactive) and 116% (inactive)	96.3% (inactive) and 113% (inactive)	102% (inactive) and 104% (inactive)	87.7% (inactive) and 100% (inactive)	104% (inactive)	97.4% (inactive) and 96.3% (inactive)	96.7% (inactive) and 104% (inactive)	91.8% (inactive) and 93.3% (inactive)	94.2% (inactive) and 93.6% (inactive)	108% (inactive)	109% (inactive) and 108% (inactive)
O=C(CO)C(O)C(O)C(O)C(O)CO (stereo not drawn)	103% (inactive) and 93.9% (inactive)	107% (inactive) and 100% (inactive)	108% (inactive) and 99.9% (inactive)	105% (inactive) and 109% (inactive)	108% (inactive) and 116% (inactive)	87.8% (inactive) and 85.7% (inactive)	106% (inactive) and 109% (inactive)	110% (inactive) and 109% (inactive)	101% (inactive) and 104% (inactive)	106% (inactive) and 107% (inactive)	–	111% (inactive) and 117% (inactive)	110% (inactive) and 107% (inactive)	105% (inactive) and 100% (inactive)	101% (inactive) and 102% (inactive)	99.7% (inactive) and 97.4% (inactive)	109% (inactive) and 119% (inactive)	106% (inactive) and 105% (inactive)
C#CCOC(=O)Nc1ccccc1	111% (inactive)	105% (inactive)	103% (inactive)	95.8% (inactive)	93.5% (inactive)	109% (inactive)	–	115% (inactive)	105% (inactive)	104% (inactive)	109% (inactive)	106% (inactive)	98.8% (inactive)	105% (inactive)	87.4% (inactive)	–	100% (inactive)	110% (inactive)
CC1(C)COC(=S)N1	93.8% (inactive)	–	103% (inactive)	93.4% (inactive)	102% (inactive)	109% (inactive)	–	110% (inactive)	106% (inactive)	106% (inactive)	99.9% (inactive)	102% (inactive)	–	109% (inactive)	105% (inactive)	–	106% (inactive)	112% (inactive)
O=C(O)/C=C\C(=O)Nc1cccc2ccccc12	103% (inactive) and 70.2% (inactive)	81.8% (inactive) and 95.4% (inactive)	102% (inactive) and 105% (inactive)	100% (inactive) and 104% (inactive)	92.2% (inactive) and 115% (inactive)	92% (inactive) and 103% (inactive)	–	90.1% (inactive) and 113% (inactive)	105% (inactive) and 104% (inactive)	110% (inactive) and 104% (inactive)	120% (inactive) and 107% (inactive)	84.4% (inactive) and 91.7% (inactive)	–	99.5% (inactive) and 106% (inactive)	97.3% (inactive) and 101% (inactive)	103% (inactive) and 101% (inactive)	118% (inactive) and 96.8% (inactive)	89.8% (inactive) and 106% (inactive)
CCCCCCCCCCCCCCCCC(C(=O)O)C(O)(CC(=O)O)C(=O)O (stereo not drawn)	90.8% (inactive) and 1.12% (active)	104% (inactive) and -25.5% (active)	111% (inactive)	109% (inactive) and -56.6% (active)	108% (inactive) and 21.3% (inactive)	98.3% (inactive) and 36.1% (inactive)	–	111% (inactive) and -3.72% (active)	–	111% (inactive) and 89.7% (inactive)	98.2% (inactive) and 4.81% (active)	103% (inactive) and -46.4% (active)	–	101% (inactive) and -23.5% (active)	95.7% (inactive) and -2.93% (active)	–	96.9% (inactive)	105% (inactive) and -34.4% (active)
